Assay results from PubChem BioAssay (NCI).
This is part of a sample that, as a whole, favours compounds with a hit. Of some 83,000 tested, about 20% had one in any assay.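 Interpretation: 100, growth as untreated; towards 0, rising growth inhibition; 0, no net growth; 0 to -100, cell death. Compounds scoring below 10 were considered active.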 Unmarked numbers belong to inactive results. Active and inactive are the calls of the source.

Tests used:
Assay in all cases: NCI-60 one-dose screen, 48 h (100 = growth as untreated, 0 = no growth, -100 = all killed)
Conditions in all cases: 10 µM unless noted
HCT-15 colon = tested on: HCT-15 colon
HT29 colon = tested on: HT29 colon
SNB-75 CNS = tested on: SNB-75 CNS
SNB-19 CNS = tested on: SNB-19 CNS
U251 CNS = tested on: U251 CNS
PC-3 prostate = tested on: PC-3 prostate
SK-MEL-5 melanoma = tested on: SK-MEL-5 melanoma
UACC-62 melanoma = tested on: UACC-62 melanoma
LOX IMVI melanoma = tested on: LOX IMVI melanoma
SK-MEL-28 melanoma = tested on: SK-MEL-28 melanoma

| Compound | growth (HCT-15 colon) | growth (HT29 colon) | growth (SNB-75 CNS) | growth (SNB-19 CNS) | growth (U251 CNS) | growth (PC-3 prostate) | growth (SK-MEL-5 melanoma) | growth (UACC-62 melanoma) | growth (LOX IMVI melanoma) | growth (SK-MEL-28 melanoma) |
| --- | --- | --- | --- | --- | --- | --- | --- | --- | --- | --- |
| COc1cc(CNC(=O)C[C@H](C)CCC=C(C)C)ccc1OCc1cn(-c2ccc(Cl)c(Cl)c2)nn1 | 29.4% | 78.3% | 47.2% | 81.3% | 48.2% | 65.9% | 71.9% | 69.3% | 50.6% | 89.3% |
| CCCCCCCCc1cccc(CC(=O)Nc2ccc(C)cc2C(=O)O)c1 | 13.2% [25 µM] | 35.9% [25 µM] | 74.1% [25 µM] | 50.9% [25 µM] | 38.2% [25 µM] | 46.8% [25 µM] | 36.5% [25 µM] | 49.4% [25 µM] | 3.4% [25 µM] (active) | 65.5% [25 µM] |
| C=CCSc1nnc(-c2ccc(-c3nc4ccc(Cl)cc4[nH]3)cc2)o1 | 28% | 32.1% | 45.9% | 76.1% | 47.3% | 63.2% | 35.9% | 39.4% | 39.4% | 60% |
| COc1cc(CNC(=O)[C@]23CCC(C)(C)CC2C2=CCC4[C@@]5(C)CCC(OC(C)=O)C(C)(C)C5CC[C@@]4(C)[C@]2(C)CC3)ccc1OCc1cn(-c2ccc(Cl)cc2Cl)nn1 (stereo not given in full) | 111% | 98% | 118% | 89.8% | 104% | 98.3% | 103% | 81.4% | 98.3% | 117% |
| O=C(Cc1c(-c2cccc([N+](=O)[O-])c2)n(-c2ncnc3c2c(-c2ccccc2)c(-c2ccccc2)n3Cc2ccccc2)[nH]c1=O)c1ccc(Cl)c(Cl)c1 | 62.3% | 37% | 46.1% | 25.9% | 26.4% | 30.7% | -10.2% (active) | 14% | 15.7% | 46.3% |
| COc1ccc(-c2nc3ccc(-c4nnc(SCC(=O)Nc5ccc(/C(C)=N\O)cc5)o4)cc3[nH]2)cc1 | 93.4% | 86.3% | 11.8% | 57% | 18.6% | 44.3% | -75.7% (active) | 14% | 33.8% | -64.6% (active) |
| COc1ccc(NC2=C(I)C(=O)C(C)=C(C)C2=O)cc1 | 64.3% | 101% | 86.3% | 81.2% | 25.9% | 10.2% | -44.6% (active) | 33.3% | 2.42% (active) | 52.6% |
| COc1cc(NC(=O)CSc2nnc(-c3ccc(-c4nc5ccc(Cl)cc5[nH]4)cc3)o2)cc(OC)c1OC | 25.6% | 51.3% | 36.8% | 49.3% | 32.8% | 52.3% | 5.22% (active) | 28.4% | 32.2% | 49.1% |
| O=C1/C(=C/C=C/c2ccco2)SC(=S)N1CC(=S)C1C=CS(=O)(=O)C1 (stereo not given) | 75.6% | 109% | 93.5% | 95.2% | 88.7% | 96.7% | 86.8% | 74.4% | 66.7% | 93.9% |
| Cc1ccc(Nc2nnc(-c3c[nH]c4ccccc34)o2)c(C)c1 | 8.92% (active) | -37.9% (active) | 27.3% | 31.3% | 5.02% (active) | 28.7% | 6.62% (active) | 7.3% (active) | 1.68% (active) | 54.5% |
| COc1cc(/C=C/C(=O)c2cnn(-c3cc(=O)[nH]c4ccccc34)c2C)cc(OC)c1OC | 12.2% | 9.84% (active) | 71.9% | 26.6% | 9.13% (active) | 43.3% | -24.9% (active) | 29.9% | 13.5% | 36.5% |
| CC(C)CN1C(=O)/C(=C\C(=O)c2cc3ccccc3oc2=O)c2ccccc21 | 45.3% | 114% | 82.6% | 100% | 106% | 96.6% | 97% | 83.2% | 85.7% | 90.1% |
| FC(F)(F)CN1CCN(CCn2c(C(F)(F)F)cc3c(Cl)ncnc32)CC1 | -56.7% (active) | 12.5% | -32.1% (active) | -87.5% (active) | -12.6% (active) | 18.2% | 9.63% (active) | 28.4% | -96.7% (active) | 31.3% |
| CC1=C(C)C(=O)C(NCCN2CCOCC2)=C(Br)C1=O | 90.7% | 93.7% | 106% | 91.3% | 44.8% | 61.8% | 62.1% | 39.4% | -28.5% (active) | 75.4% |
| CN1C(=O)C2(C(C#N)=C(c3ccc(Cl)cc3)Nc3c2c(-c2ccccc2)nn3-c2ccccc2)c2ccccc21 (stereo not given) | 87.6% | 85.2% | 69.4% | 87% | 102% | 85.8% | 88.1% | 69.5% | 55.3% | 94.2% |
| O=C(Cn1c(-c2ccccc2)nc2ccccc21)N=Nc1c(O)[nH]c2ccc(Cl)cc12 | 7.61% (active) | 2.44% (active) | -49.5% (active) | -4.56% (active) | 13.4% | 21.7% | 10.7% | -2.77% (active) | 8.05% (active) | -51% (active) |
